Each structure is given as a SMILES string. Hit rate of the full screen: of about 300,000 compounds, about 5,200 (1.7%) were called active.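 Rule for the calls: active = mean replicate activation of at least 50% with a set share of replicates each reaching 50%; inconclusive = only one of those two conditions met; inactive = mean below 50% and too few replicates reaching it.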 For the sample, actives were picked, then their nearest neighbours and some compounds at random.

The nature of this assay: HSF-1 response element luciferase induction – NIH3T3-HGL cells, MG132 stress, luminescence, single point, primary screen (AID 504408).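 Note: 0% = median of the neutral control wells and 100% = twice that signal.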 The following applies: NIH3T3-HGL HSF-1 luciferase reporter, MG132, 8 h; at 9 µM; hits give high values; 100% = twice DMSO control signal. A general note: A reporter such as luciferase makes a cellular process visible.
Consider `Cc1ccc2nc(SCC(=O)NC3CCCC3)[nH]c2c1`, for which the activation is 7.63% (inactive). The result for `O=C(CCC(=O)c1cccs1)Nc1nc2ccccc2s1` reads 10.8% (inactive); that for `Cc1ccc(-c2cn3cc([N+](=O)[O-])ccc3n2)cc1`, 29.6% (inactive). As for `COc1ccc(OCC(=O)Nc2nnc(-c3ccco3)s2)cc1`, the figure is 3.21% (inactive).

`CCOc1cccc(/C=C/c2ccc3ccccc3n2)c1OC(C)=O`: the activation is 132% (active).

Consider `COC(=O)CSc1nc(C)c2ccc(OC)cc2n1`, for which the activation was 17.7% (inactive). As for `CS(=O)(=O)c1ccc(Cl)c(NC(=O)Nc2ccccc2)c1`, the figure is -2.82% (inactive); as for `Cc1ccc(S(=O)(=O)N(C)C)cc1NC(=O)COC(=O)c1c(C)noc1C`, 63.2% (active); as for `COc1ccc(C(=NN)c2ccc(OC)cc2)cc1`, 29.3% (inactive). The result for `Cc1ccc(-c2c3c(=O)n(C)c(=O)n(C)c3cn2-c2ccccc2O)cc1` reads 3.5% (inactive); that for `N#Cc1ccc(-c2ccc(F)cc2)nc1Sc1ccccc1`, -14.9% (inactive).

`Cc1ccc(C2(C)NC(=O)N(CC(=O)Nc3ccccc3C(=O)N3CCCCC3)C2=O)cc1` (configuration not stated): the activation is 20.7% (inactive).

In the case of `COc1ccccc1N1CCN(S(=O)(=O)c2ccc(Cl)cc2)CC1`, the activation was 4.97% (inactive). For the compound `CC1CCN(C(=O)COC(=O)c2cc(S(=O)(=O)N3CCOCC3)ccc2Cl)CC1`, the activation was -3.43% (inactive).

In the case of `CN(c1ccccc1)S(=O)(=O)c1ccc(Cl)c(C(=O)NCCc2c[nH]c3ccccc23)c1`, the activation is -1.41% (inactive). Turning to `Cc1cc(C)cc(OCC(=O)O/N=C(\N)Cc2ccc([N+](=O)[O-])cc2)c1`, the activation was 59.9% (active). As for `CCN(C(=O)COC(=O)/C=C/c1nc2ccccc2s1)C1CCS(=O)(=O)C1` (configuration not stated), the figure is 16.8% (inactive); as for `CC1(C)C/C(=N/Nc2ccc([N+](=O)[O-])cc2[N+](=O)[O-])C(C)(C)O1`, -1.15% (inactive); as for `Cc1cc2nc(SCCN3CCOCC3)[nH]c2cc1C`, 53.2% (active). With `Cc1cc(C(=O)N/N=C/c2ccc(N3CCOCC3)cc2)c(C)o1`, the activation is -5.06% (inactive). As for `COc1ccc(OCCCON2C(=O)c3ccccc3C2=O)cc1`, the figure is 3.41% (inactive); as for `Cc1onc(-c2c(F)cccc2Cl)c1C(=O)N(C)CC(=O)Nc1cccc(F)c1`, -3.94% (inactive). The result for `CC(OC(=O)c1ccc(S(=O)(=O)N2CCOCC2)cc1)c1ccccc1` (configuration not stated) reads 13.9% (inactive); that for `Cc1cc(C)nc(SCC(=O)c2ccc(Cl)cc2)n1`, -1.86% (inactive). As for `O=C(NCCNc1ccc([N+](=O)[O-])cc1Cl)c1ccccc1F`, the figure is 18.7% (inactive); as for `O=[N+]([O-])c1ncc(Br)cc1Nc1ccccc1`, -4.85% (inactive). For the compound `COc1ccc(CC(=O)N/N=C/c2cc([N+](=O)[O-])cc(Br)c2O)cc1`, the activation is -6.91% (inactive). As for `O=C(CSc1nnc(-c2c[nH]c3ccccc23)o1)c1ccccc1`, the figure is 54.2% (active); as for `COc1cc(C(=O)N(C)Cc2cccc(OC)c2OC)ccc1OCC(=O)Nc1cccc(C(F)(F)F)c1`, -3.36% (inactive); as for `CN(C)CCn1c2c(c(SCC(=O)Nc3ccccc3C(F)(F)F)nc1=O)CCCC2`, -8.06% (inactive). As for `CC(C)CCNC(=O)c1ccc2c(Cl)c3c(nc2c1)CCC3`, the figure is -56.3% (inactive); as for `COc1ccc(NS(=O)(=O)c2ccc(C)c(C(=O)NNC(=O)c3csc(N4CCOCC4)n3)c2)cc1`, 4.38% (inactive).

Consider `CN(c1cccc(NC(=O)Nc2ccc(Cl)cc2)c1)S(C)(=O)=O`, for which the activation is 115% (active).

Consider `Cc1ccccc1NC(=O)COc1cccc2c1CCNC2=O`, for which the activation is -1.52% (inactive). As for `COc1ccc(NC(=O)CN(C)C(=O)c2ccc(NC3CC3)c([N+](=O)[O-])c2)cc1`, the figure is 5.08% (inactive); as for `COc1cc(C(=O)NCC(=O)NCCSc2ccc(Br)cc2)cc(OC)c1OC`, 7.39% (inactive). For `COc1ccc(C(=O)Nc2ccccc2C(=O)NCc2ccco2)cc1`, the activation was 10.2% (inactive). In the case of `O=C(NC1CCCCC1)c1ccc(-c2ccc(Cl)cc2)o1`, the activation is 67.1% (active).

On to `O=C(c1cc(-c2ccc(Cl)s2)nc2ccccc12)N1CCOCC1`, for which the activation was 0.352% (inactive).

As for `O=C(Nc1ccncc1)c1ccc([N+](=O)[O-])cc1Cl`, the activation is 23.1% (inactive). For `Cc1cc(NC(=O)C(C)N2C(=O)c3ccccc3S2(=O)=O)no1` (configuration not stated), the activation was -3.5% (inactive). As for `Cc1cc([N+](=O)[O-])ccc1NC(=O)C1CCCO1` (configuration not stated), the figure is 0.502% (inactive); as for `Cn1nc(C(F)(F)F)cc1-c1ccc(/C=C(\C#N)C(=O)c2cccc(C(F)(F)F)c2)s1`, 65.6% (active); as for `COc1ccc(C2=NN(C(C)=O)C(c3ccccc3)C2)cc1` (configuration not stated), 21.6% (inactive).

Take `CCN1C(=O)[C@H]2[C@@H](c3ccc(SC4CCCCC4)c(OC)c3)N[C@@](Cc3ccccc3)(C(=O)OC)[C@H]2C1=O`: the activation was -7.66% (inactive). `Cc1ccc(C)c(OCC(=O)N2CCN(C(=O)c3ccco3)CC2)c1`: the activation is 17% (inactive).

On to `CN(C(=O)COC(=O)c1ccc(Br)o1)c1c(N)n(Cc2ccccc2)c(=O)[nH]c1=O`, for which the activation is 5.07% (inactive). For `O=C(Nc1ccccc1)Nc1ccccc1C(=O)NCc1ccco1`, the activation was 25.4% (inactive). As for `CCN1C(=O)[C@@H]2[C@@H](c3ccc(-c4ccc(OC)cc4)c(OC)c3)N3CCC[C@@]3(C(=O)OC)[C@@H]2C1=O`, the figure is 14.7% (inactive).

As to `Cc1cccn2c(=O)nc(SCC(=O)NCc3ccccc3Cl)nc12`, the activation is 0.293% (inactive). The result for `O=C(NC1CCCC1)c1cc(-c2ccccc2)on1` reads 61.2% (active). As for `CCCC(=O)Nc1nc2ccc(NC(=O)c3c(F)c(F)c(OC)c(F)c3F)cc2s1`, the figure is -10.9% (inactive). Turning to `Cc1nc2c(c(C)nn2-c2ccccc2)c(C)c1C`, the activation was -8.62% (inactive).

For the compound `COc1ccc(C(=O)OCC(=O)c2ccc(Cl)s2)c(OC)c1OC`, the activation is 3.84% (inactive). As for `Cc1ccc(-c2csc(NC(=O)C3=COCCO3)n2)cc1C`, the figure is 31.4% (inactive); as for `COc1ccc(C(=O)NC(=S)N2CCCCC2c2cccnc2)cc1OC` (configuration not stated), 60.1% (active); as for `CCOC(=O)N1CCN(C(=O)COc2ccc3oc4c(c3c2)CCCC4)CC1`, -4.2% (inactive). Take `COc1cccc(NC(=S)NCc2ccccn2)c1`: the activation is 15.3% (inactive). As for `CCOc1ccc(CCNC(=O)COC(=O)C2CCN(c3ccc(C(F)(F)F)cn3)CC2)cc1OCC`, the figure is 2.31% (inactive); as for `CCOc1ccc(CCNC(=O)COC(=O)c2ccc(F)c(S(=O)(=O)N3CCOCC3)c2)cc1OCC`, -9.54% (inactive); as for `CCc1ccccc1N(CC(=O)NCCSCc1ccco1)S(C)(=O)=O`, 6.86% (inactive). As for `C=CCn1c(SCc2ccc(C(=O)NCCO)cc2)nc2ccccc2c1=O`, the figure is -5.63% (inactive). As for `O=C(NCCc1ccccc1)c1ccc2c(c1)N(Cc1ccccc1)CCS2`, the figure is 82.5% (active); as for `CC(=O)NC(Cc1c[nH]c2ccccc12)C(=O)NCCc1ccccc1` (configuration not stated), -11.2% (inactive); as for `CCOC(=O)C1C(=O)NC(N2CCN(c3ccccc3)CC2)=NC1c1ccco1` (configuration not stated), -4.78% (inactive).

For the compound `COc1ccc(Cl)cc1C=CC=Nc1ccc(S(N)(=O)=O)cc1`, the activation was -18.4% (inactive). As for `Clc1cccc(-c2nc3nc4ccccc4nc3n2Cc2ccco2)c1`, the figure is 79.2% (active); as for `CCOC(=O)c1cc(NC(=O)c2cccnc2)ccn1`, -78.8% (inactive); as for `CCCCCC(=O)N1CCN(S(=O)(=O)c2ccc3c(c2)OCCCO3)CC1`, -14% (inactive).

As to `O=C(Nc1nc(-c2ccco2)c(-c2ccco2)s1)c1ccco1`, the activation is 70.1% (active). Turning to `O=C(CSc1nc(=O)n2ccccc2n1)Nc1ccc2c(c1)OCCO2`, the activation was -13.2% (inactive).

As to `COc1ccc(C(=O)Nc2c(Cl)cc(Cl)cc2C(=O)N2CCC(C)CC2)cc1`, the activation was 18% (inactive). The result for `c1ccc(C[C@H]2CNCCN2CCC23CC4CC(CC(C4)C2)C3)cc1` reads -13.4% (inactive); that for `CSc1ccc(/C=C2\NC(=O)NC2=O)cc1`, 20.8% (inactive); that for `COC(=O)c1sccc1NC(=O)COc1ccc(Cl)cc1`, 65.1% (active). Turning to `O=C(NCCS(=O)(=O)N1CCN(c2ccccc2)CC1)c1ccco1`, the activation is 4.49% (inactive).

Consider `O=C(COC(=O)c1cnccn1)Nc1ccc(Cl)cc1C(F)(F)F`, for which the activation is -12.3% (inactive). On to `Cc1cc(C(=O)N2CCN(c3ccccn3)CC2)c(C)o1`, for which the activation was 62.2% (active).

As to `CCOc1ccc(S(=O)(=O)N2CCC(C(=O)OCc3ccc(OC)cc3)CC2)cc1`, the activation is 10.2% (inactive). The result for `COc1cc(NC(=S)NCc2ccco2)c(OC)cc1Cl` reads 62.1% (active); that for `Cc1ccc(N2CC(C(=O)N3CCC4(CC3)CC(=O)c3ccccc3O4)CC2=O)cc1C` (configuration not stated), -2.34% (inactive). The result for `O=C(NNC(=O)c1ccco1)Nc1ccccc1` reads 12.4% (inactive); that for `O=C(c1ccc(F)cc1)N1CCC(C(=O)N2CCN(S(=O)(=O)c3ccccc3Br)CC2)CC1`, -3.27% (inactive); that for `S=C(c1ccccc1)N1CCCC1`, 0.831% (inactive). With `Cc1ccc(S(=O)(=O)n2cccc2CO)cc1`, the activation is 3.66% (inactive).

On to `CCCOC(=O)Cc1c(O)c2ccccc2[nH]c1=O`, for which the activation was -21.7% (inactive). On to `Cc1ccc(C(=O)CN2C(=O)NC3(CCc4ccccc43)C2=O)c(C)c1` (configuration not stated), for which the activation was 0.629% (inactive). The result for `CC(/C=N/NC(=O)c1cc(-c2ccc3ccccc3c2)n[nH]1)=C\c1ccco1` reads 71.5% (active). For the compound `COc1ccc(S(=O)(=O)N2CCCCC2)cc1NC(=O)C1CC(=O)N(c2ccc3c(c2)OCCO3)C1` (configuration not stated), the activation is 1.34% (inactive). As for `Cc1cc(C)cc(NC(=O)C2CCN(c3nc(C)cc(C)n3)CC2)c1`, the figure is 11% (inactive); as for `Cc1nc(=O)c(-c2ccccc2)c(C)n1-c1ccc(Br)cc1`, 1.48% (inactive). As to `O=C(COc1ccccc1)Nc1cc2c3c(c1)CC(=O)N3CCC2`, the activation was 5.75% (inactive).

The values are drawn from PubChem BioAssay AID504408 (Broad Institute, 2011).
